Assay results reported in article PMC4336329 (PLoS ONE, 2015).
In all, about 310,000 compounds went through this assay and about 14,000 (4.5%) showed an effect of 50% or more. Effects have a minus sign here. This is one part of a sample in which strong results are shown more often than they occur.

Molecular target: human ether-à-go-go-related gene (hERG) potassium channel (human, UniProt Q12809)
Test: primary screen, population patch clamp on CHO cells stably expressing hERG; higher = less effect of the substance
Method: Briefly, Chinese hamster ovary (CHO) cells stably expressing the hERG channel were dislodged from tissue culture flasks and dispensed into PPC plates. […] During the recording, background leak currents were estimated by a 100 ms step to -80 mV from an initial holding potential of -70 mV and subtracted from the subsequent current measurement. The campaign was conducted in two phases using slight differences in recording protocol. In the first phase, the initial voltage pulse used a 100 ms step to -30 mV from a holding potential of -70 mV, a 2 s conditioning step to +25 mV, and a 2 s test step to -30 mV. During the second phase of the screen, the potential during the conditioning step was raised to +45 mV. In both phases of the campaign, a secondary voltage pulse was applied using the same parameters as the second phase initial pulse. The initial and secondary pulses were applied in the absence of compound, and upon application of 1 μM and 10 μM test concentrations. […]
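Further: peak tail current of the secondary pulse compared with the same well before compound.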

human ether-à-go-go-related gene (hERG) potassium channel, sequence (Q12809 whole entry, looked up): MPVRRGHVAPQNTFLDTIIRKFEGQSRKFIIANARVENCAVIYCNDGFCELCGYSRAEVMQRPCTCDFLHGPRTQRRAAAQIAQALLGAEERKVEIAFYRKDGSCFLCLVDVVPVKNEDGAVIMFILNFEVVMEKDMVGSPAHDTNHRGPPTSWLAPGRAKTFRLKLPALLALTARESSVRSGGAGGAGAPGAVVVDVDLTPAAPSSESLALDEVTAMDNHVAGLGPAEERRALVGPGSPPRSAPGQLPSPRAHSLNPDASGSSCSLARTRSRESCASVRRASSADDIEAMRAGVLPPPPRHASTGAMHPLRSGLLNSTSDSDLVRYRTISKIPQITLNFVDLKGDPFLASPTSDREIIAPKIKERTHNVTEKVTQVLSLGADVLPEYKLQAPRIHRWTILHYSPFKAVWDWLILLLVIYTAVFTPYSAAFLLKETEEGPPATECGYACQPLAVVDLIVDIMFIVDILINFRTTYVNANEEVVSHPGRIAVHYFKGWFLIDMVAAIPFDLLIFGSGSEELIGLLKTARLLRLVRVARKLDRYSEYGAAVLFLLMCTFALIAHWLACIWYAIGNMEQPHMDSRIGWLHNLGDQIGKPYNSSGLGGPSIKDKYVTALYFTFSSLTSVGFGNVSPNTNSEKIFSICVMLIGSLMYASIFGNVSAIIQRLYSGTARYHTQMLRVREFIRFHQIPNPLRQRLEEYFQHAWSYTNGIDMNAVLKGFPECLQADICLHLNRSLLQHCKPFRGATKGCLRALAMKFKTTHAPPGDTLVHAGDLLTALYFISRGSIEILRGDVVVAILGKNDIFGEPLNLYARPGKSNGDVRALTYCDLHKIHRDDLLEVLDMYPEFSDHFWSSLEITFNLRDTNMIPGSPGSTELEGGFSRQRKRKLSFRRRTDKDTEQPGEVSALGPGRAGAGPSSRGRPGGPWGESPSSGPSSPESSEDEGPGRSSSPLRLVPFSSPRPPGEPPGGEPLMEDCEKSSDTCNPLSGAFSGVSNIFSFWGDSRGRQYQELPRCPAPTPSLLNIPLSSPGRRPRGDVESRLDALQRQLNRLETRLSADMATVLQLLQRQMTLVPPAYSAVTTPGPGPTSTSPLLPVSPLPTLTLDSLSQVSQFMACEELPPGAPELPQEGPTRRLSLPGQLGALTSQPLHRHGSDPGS

Compound | hERG current change (%, negative = inhibition) at 10uM
CCc1ccc(-c2cc(C)no2)cc1S(=O)(=O)NCCN1CCC(C)CC1 | -7.14%
CCc1ccccc1NC(=S)N(CCCN1CCOCC1)Cc1cccs1 | -53.5%
Cc1cc(C)c(C(=O)N(CCN(C)C)CC2CCCN(Cc3ccccc3F)C2)o1 (centres unmarked) | 7.61%
COc1ccc(NC(=S)N(CCCN2CCCC2)Cc2ccco2)cc1 | -39.4%
COc1ccc(CN(C(=O)c2ccco2)C2CCS(=O)(=O)C2)cc1 (centres unmarked) | -1.27%
CCOC(=O)N1CCC(NC(=O)c2cccc3c2C(=O)N(c2ccc(OC)cc2)C3)CC1 | -58.3%
CCOc1ccccc1N(C(=O)c1snc(C(N)=O)c1N)C(C(=O)NCCC(C)C)c1ccco1 (centres unmarked) | -22.2%
COc1ccccc1C(CNC(=O)c1cc(S(=O)(=O)N2CCOCC2)ccc1C)N1CCCC1 (centres unmarked) | 2.53%
CCCN1CCC(=O)N([C@H](CSc2ccccc2)Cc2ccccc2)CC1 | -69.6%
Cc1ccccc1N1CCN(C(=O)C2CCC(=O)N(C3CCCC3)C2)CC1 (centres unmarked) | -22.5%
CC(=O)OC(C)C(=O)NS(=O)(=O)c1ccc(C)cc1 (centres unmarked) | 12.3%
CCN(CC)S(=O)(=O)c1cccc(C(=O)Nc2nc3cc4c(cc3s2)OCCO4)c1 | 0.652%
CCc1ccc(N/C(=N/c2nc(C)cc(C)n2)NC(C)=O)cc1 | -67%
CC(C)CN(C(=O)COC(=O)c1cnccn1)c1c(N)n(Cc2ccccc2)c(=O)[nH]c1=O | 16.4%
O=C(c1cn(-c2ccccc2)nc1-c1ccccc1)N1CCOCC1 | -4.6%
Cc1cccc(NC(=S)NC2CC3CCCC(C2)N3Cc2cccs2)c1C (centres unmarked) | -37.9%
CCOC(=O)CN1C(=O)C(O)(CC(=O)c2cccc(OC)c2)c2ccccc21 (centres unmarked) | 5.13%
CCOc1ccc2[nH]c3c(NCCC(C)C)ncnc3c2c1 | 7.2%
CCC(=O)Nc1cccc(C(=O)/C=C/c2cccs2)c1 | -3.34%
COc1cc(OC)cc(C(=O)Nc2ccc3nc4n(c(=O)c3c2)CCCCC4)c1 | -48.7%
Cc1ccc(CNC(=O)[C@@H](NC(=O)Cc2ccccc2)C(C)C)cc1 | 6.89%
COCCn1nnnc1C(c1ccc(Cl)cc1)N1CCSCC1.Cl (centres unmarked) | -51.9%
O=C(CSc1ccc2nnc(-c3cccnc3)n2n1)Nc1cccc(F)c1 | -43.6%
Cc1cc(C)c(S(=O)(=O)NCCCn2ccnc2)cc1C | 4.04%
CC1CCN(C(=O)COC(=O)CCc2c[nH]c3ccccc23)CC1 | 9.1%
CCOc1ccccc1CNC(=O)C1CCCN(c2ncnc3c2nc2n3CCCCC2)C1 (centres unmarked) | -51.6%
Br.C=CCn1c(=N)n(CC(=O)c2ccc(OC)cc2)c2ccccc21 | -43.7%
COc1ccccc1NS(=O)(=O)c1cc(NC(=O)c2[nH]c(C)c(C(C)=O)c2C)ccc1N1CCOCC1 | 0.128%
CC(/C=C1\SC(=S)N(CCC(=O)Nc2cccc(C(=O)O)c2)C1=O)=C\c1ccccc1 | 10.9%
